From PubChem
This is a sample that favours compounds with a hit; in the whole collection about 7.3% have one here.
ELG1 genotox = inducers of genotoxicity in HEK293T ELG1-luciferase cells. Potency, µM (top dose mostly 46 µM), without a hit: at the highest dose activity change, positive = activation, usual class: activators. AID 504466. 1.3% of 330,000 active. HEK293T ELG1-luciferase reporter, luminescence, 16 h; further: % of control where 0% means no effect; nearly all actives have a fitted effect of over 60% in size
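Reporter readout depends on ELG1 protein level, which increases with genetic stress. After 16 hr compound exposure at 37 °C, luciferase activity was quantified using ONE-Glo.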
FLuc counter = inhibits or activates purified firefly luciferase, miR-21 counter-screen. purified FLuc, Km substrates, luminescence inhibition. 6.9% of 360,000 active. AID 588342. P08659. Potency, µM (series often up to 57.5 µM), inactives show at the highest dose activity change, negative = inhibition, usual class: inhibitors;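 further: plate controls were vehicle for no effect and reference inhibitor for full effect; nearly all actives have a fitted effect of over 55% in size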
Target sequence (P08659 whole entry, looked up): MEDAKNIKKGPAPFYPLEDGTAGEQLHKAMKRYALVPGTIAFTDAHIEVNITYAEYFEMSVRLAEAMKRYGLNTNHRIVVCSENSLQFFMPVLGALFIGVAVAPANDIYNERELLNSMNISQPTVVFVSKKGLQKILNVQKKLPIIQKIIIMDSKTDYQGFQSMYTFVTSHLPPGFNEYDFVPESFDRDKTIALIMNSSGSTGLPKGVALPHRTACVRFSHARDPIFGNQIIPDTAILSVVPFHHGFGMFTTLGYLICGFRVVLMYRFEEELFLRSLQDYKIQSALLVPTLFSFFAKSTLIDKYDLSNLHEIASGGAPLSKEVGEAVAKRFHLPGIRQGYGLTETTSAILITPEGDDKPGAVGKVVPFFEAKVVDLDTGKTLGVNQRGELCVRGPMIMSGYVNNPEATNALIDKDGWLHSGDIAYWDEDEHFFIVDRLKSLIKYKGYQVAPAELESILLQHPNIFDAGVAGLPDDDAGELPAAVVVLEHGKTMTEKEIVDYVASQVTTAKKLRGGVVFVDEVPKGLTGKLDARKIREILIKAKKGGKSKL
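Purified P. pyralis luciferase, 10 nM final, with Km-level 10 uM D-luciferin and 10 uM ATP in 50 mM Tris acetate pH 7.5, 10 mM Mg acetate, 0.01% Tween-20, 0.05% BSA; 6-point qHTS titration about 60 µM downward; luminescence read.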
SMN2 splice enh = SMN2 splice variant enhancement; HEK293 SMN2-luciferase splicing reporter, luminescence, 30-36 h; Potency, µM (highest dose often 46.1 µM), inactives show at the highest dose activity change, positive = activation, usual class: activators; 2.8% of 210,000 active; further: % of control where 0% means no effect; nearly all actives have a fitted effect of over 55% in size
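qHTS luciferase splicing reporter: luminescence rises when SMN2 exon 7 is included in transfected HEK293 cells. Compound exposure lasted 30-36 h at 37C, with 4.5 mM final sodium butyrate as control, followed by a ONE-Glo read.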
Rab9 prom act = activators of Rab9 promoter; Huh7 Rab9 promoter-luciferase reporter, luminescence, 24 h; Potency, µM (highest dose often 9.22 µM), without a hit: at the top dose activation, negative = inhibition, usual class: activators; 2.8% of 320,000 active; AID 485297; further: % of control where 0% means no effect; nearly all actives have a fitted effect of over 60% in size
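Luminescence read-out: Huh7 cells stably expressing Rab9-luciferase, treated 24 h with compound at 37 °C, then lysed with luciferase reagent for 10 min at ambient before reading.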
NPC1 prom act = activators of NPC1 promoter. AID 485313. 2.4% of 320,000 active. Huh7 NPC1 promoter luciferase reporter, 24 h. Potency, µM (doses to about 9.22 µM), without a hit: at the top dose activation, hits mostly activators; further: % of control where 0% means no effect; nearly all actives have a fitted effect of over 60% in size
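Quantitative HTS used a cell-based reporter: Huh7 cells stably bearing the NPC1 promoter upstream of luciferase were treated with compounds for 24 h, and promoter activation was read as luminescence.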
Luc counter = counter-screen: inhibitors of Kinase-Glo firefly luciferase | Potency, µM (series often up to 38.3 µM), for the others: at the highest dose activity change, negative = inhibition, most hits filed as inhibitors | Kinase-Glo luciferase, ATP luminescence, 8 min | 0.28% of 200,000 active; further: on the % scale 0 is the no-effect control and ±100 the full control effect; nearly all actives have a fitted effect of over 60% in size
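Light output from Kinase-Glo luciferase with luciferin and 10 uM ATP in 50 mM imidazole pH 7.2, KCl, MgCl2, Tween 20, BSA; compound pin-delivered, 8-min ambient incubation, then luminescence read.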
* = called active by the depositor; ? = inconclusive; . = no result given; [ ] = remark or other dose. The call rests on the fitted dose curve; in most records, active means well fitted curve in the direction sought with a large enough effect; inconclusive means small, poorly fitted or top-dose-only effect, or another doubt; inactive means no such curve, though single readings can be large; an effect the other way counts as inactive or inconclusive. Potency means the concentration at half of the fitted maximal effect.

SMILES	ELG1 genotox	FLuc counter	SMN2 splice enh	Rab9 prom act	NPC1 prom act	Luc counter
Cc1cc(CN(C)C(=O)c2cc(COc3ccc(C)c(C)c3)on2)on1	16µM*	12µM*	.	1.4µM*	2.5µM*	.
CCOc1ccc(C(=O)Nc2cc(-c3nc4cc(OC)ccc4o3)ccc2C)cc1[N+](=O)[O-]	.	6.7µM*	17%	.	.	.
NC(N)=N/N=C/c1ccc(OCc2ccccc2)cc1	1%	?	.	11%	24%	.
c1ccc2c[n+](CCCC[n+]3ccc4ccccc4c3)ccc2c1	.	.	-10%[9.22 µM]	.	.	-1%[7.66 µM]
COC(=O)c1cccn(CC(=O)c2ccc(Cl)cc2Cl)c1=O	5%	15µM*	7%	-6%	0%	0%
O=C(OCc1nnc(-c2ccc(Cl)cc2)o1)C12CC3CC(CC(O)(C3)C1)C2	?	5.4µM*	12%	2.2µM*	2.8µM*	0%
CC(=O)Nc1cccc(C(=O)/C=C/c2cccs2)c1	0%	13µM*	8%	?	23%	-2%
Cc1ccccc1C(=O)Nc1ccc2oc(-c3ccc(Cl)c(Cl)c3)nc2c1	.	3%	1%	.	.	.
CCOC(=O)c1ccc(NC(=O)c2ccccc2[N+](=O)[O-])cc1	12%	?	18µM*	27%	17%	1%
Cn1c(=O)oc2cc(S(=O)(=O)N3CCCC(C(=O)NCCc4ccc(Cl)cc4)C3)ccc21 (stereo not given)	.	1%	19%	.	.	.
Cc1nn(CCCC(=O)Nc2cccc(F)c2)c(=O)c2c1sc1ccccc12	.	15µM*	.	.	.	.
COc1cccc2cc(-c3nc4ccccc4o3)c(=O)oc12	21µM*	2.7µM*	25%	5%	2%	-17%
Cc1c(C(=O)N2CCC(C)CC2)c(S(=O)(=O)N2CCN(c3ccc(Cl)cc3)CC2)c(C)n1C	.	-10%	.	.	.	.
N#Cc1ccccc1CN1C(=O)c2ccccc2Sc2ccc(C(=O)OCc3ccco3)cc21	.	-5%	.	.	.	.
Cc1cc(C)c(-c2csc(NC(=O)C3=COCCO3)n2)c(C)c1	?	-1%	.	-5%	-2%	.
CCCNc1nc(C)cc(-c2cc(-c3ccc(Cl)cc3)on2)n1	11%	-15%	.	-2%	-3%	.
CCN(CC)c1ccc(C=C2C(=O)OC(C)(C(C)(C)C)OC2=O)cc1 (stereo not given)	1%	-1%	9%	2%	-5%	-2%
Cc1cccc(NC(=O)CNC(=O)c2ccc3c(c2)OCO3)n1	2%	-13%	.	-2%	-1%	.
CCOC(=O)CSc1ncnc2c1nnn2-c1ccc(F)cc1	6%	15µM*	-15%	3%	0%	0%
C1=C(CN2CCOCC2)COc2c1cccc2OC[C@@H]1CNCCO1	.	.	.	.	.	3%
COc1ccc(C(=O)CC2SC(N)=NC2=O)cc1 (stereo not given)	5%	-11%	.	-6%	5%	.
Cc1cc(/C=C2\SC(N)=NC2=O)c(C)n1-c1ccccc1	7.3µM*	0.38µM*	13µM*	2.8µM*	1.4µM*	-9%
O=C(O)COc1ccccc1/C=N/NC(=O)CSc1nnc(SCc2cccc3ccccc23)s1	0%	19µM*	.	-4%	2%	.
COc1ccc(/C=C/c2nc3ccccc3n2Cc2ccccc2OC)cc1	?	0.85µM*	7.9µM*	?	3.2µM*	-12%
Cc1cccc(NC(=O)CN2C(=O)S/C(=C\c3ccc(-c4cccc(C(=O)O)c4C)o3)C2=O)c1	0%	19µM*	28%	6%	-2%	2%
SMILES	ELG1 genotox	FLuc counter	SMN2 splice enh	Rab9 prom act	NPC1 prom act	Luc counter
O=C(O)CCC(=O)c1ccc2c(c1)OCCCO2	5%	-3%	15%	3%	-7%	-4%
O=C(CCn1ccc2cc(S(=O)(=O)N3CCCC3)ccc21)NCc1cccc(Br)c1	.	4%	.	.	.	.
CCOC(=O)N1CCC(NC(=O)c2ccc3c(c2)N(Cc2ccccc2)C(=O)c2ccccc2S3(=O)=O)CC1	.	-8%	3%	.	.	.
C/C=C(\C)C(=O)N1CC2(CC(c3cccc(NC(=O)COc4ccc(Cl)cc4)c3)=NO2)C[C@@H]1C(N)=O (stereo not given in full)	0%	15µM*	.	-7%	-7%	.
CCn1nc(C)cc1C(=O)N1CCc2c([nH]c3ccccc23)C1c1cc(F)ccc1F (stereo not given)	?	21µM*	.	?	?	.
O=C(N/N=C/c1ccc2c(c1)OCO2)c1ccc(Cl)cc1Cl	2%	?	.	3%	2%	.
O=C(O)c1cc(N/N=C/c2ccc3c(c2)OCCO3)ccc1Cl	0.29µM*	1.1µM*	0.32µM*	?	?	-2%
CCCCC/C=C\C/C=C\CCCCCCCCCC(=O)NC(C)C(=O)O (stereo not given)	.	.	4%	.	.	1%
CCN(C(=O)Cn1nc(Cc2ccncc2)c2ccccc2c1=O)c1ccc(OC)cc1	.	-1%	-11%	.	.	.
c1ccc(Nc2c(-c3c[nH]c4ccccc34)nc3ccccn23)cc1	.	?	16µM*	.	.	.
Cc1ccc(C(=O)Nc2ccc(S(=O)(=O)Nc3onc(C)c3C)cc2)cc1	.	12µM*	-3%	.	.	.
CCOC(=O)c1sc(Nc2ccc(C)cc2C)nc1C	21%	?	-19%	-3%	-3%	-7%
Cn1c(=S)c2[nH]c(SCCN3C(=O)c4ccccc4C3=O)nc2n(C)c1=O	.	.	4%[9.22 µM]	.	.	-2%[7.66 µM]
CC(=O)Nc1ccc2nc(-c3cccs3)[nH]c2c1	?	12µM*	?	2.5µM*	?	-13%
CC(C)c1cc(-c2nc(-c3ccc(Br)cc3)no2)n[nH]1	.	13µM*	.	.	.	.
O=C(Nc1cccc(S(=O)(=O)Nc2ccccc2F)c1)c1ccc2ccccc2n1	-14%	19µM*	-20%	-8%	-7%	0%
COc1cc2nc(NCCc3ccccc3)n3nc(-c4cccnc4)nc3c2cc1OC	.	-4%	0%	.	.	.
CCc1ccc(NC(=O)CCc2c(C)nn(-c3ccc(N4CCOCC4)nn3)c2C)cc1	5%	?	.	14%	21%	.
COc1ccc(NC(=S)N2CCC(C(=O)c3ccc(OC)cc3)CC2)cc1	-12%	12µM*	.	0%	-1%	.
COc1cc(/C=N/N(C)c2ccccc2)cc(Cl)c1O	12%	13µM*	3%	6%	24%	0%
Cc1ccc(NC(=O)Nc2ccc3c(c2)OCO3)cc1F	9.2µM*	0.6µM*	.	1.3µM*	1.1µM*	.
COc1cc(C=O)ccc1OCc1ccc(Cl)nc1	?	4.8µM*	.	10%	-1%	1%
